Measured values taken from PubChem BioAssay AID1159580 (chemical genetic matrix, 2015).
Several values for one entry are separate records, joined by “and”; a condition that tells them apart may be missing. Equal values may be shown once. The whole screen tested about 5,500 compounds, of which about 2,000 (36%) were called active. Inconclusive results (about 18%) are left out. Cut-off read from the data, not from the text of the source: active = normalized growth mostly below about 0.91 (no sharp cut-off); inconclusive = no clear call, values can overlap the other calls; inactive = mostly above about 0.92. Some of the results follow.

Assay: chemical genetic growth profiling, strain panel (AID 1159580);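 note: tested at 20 µM; growth read once vehicle control cultures reached saturation at 30 °C; 1 = growth at the plate median or of vehicle wells; lower values mean less growth of the strain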
Details: S. cerevisiae deletion strains, growth OD

Measured: normalized growth

CN(C)c1ccc(C(=C2C=CC(=[N+](C)C)C=C2)c2ccc(N(C)C)cc2)cc1
active: locus YAL013W, strain DEP1, stronger effect = lower value 0.362 | locus YAL021C, strain ccr4, stronger effect = lower value 0.479 | locus YAL026C, strain drs2, stronger effect = lower value 0.563 | locus YAL030W, strain snc1, stronger effect = lower value 0.453 | locus YBL061C, strain skt5, stronger effect = lower value 0.535 | locus YBR009C, strain hhf1, stronger effect = lower value 0.486 | locus YBR021W, strain FUR4, stronger effect = lower value 0.603 | locus YBR023C, strain chs3, stronger effect = lower value 0.506 | locus YBR171W, strain sec66, stronger effect = lower value 0.717 | locus YBR229C, strain ROT2, stronger effect = lower value 0.353 | locus YBR231C, strain swc5, stronger effect = lower value 0.551 | locus YBR279W, strain paf1, stronger effect = lower value 0.463 | locus YCL011C, strain gbp2, stronger effect = lower value 0.524 | locus YCL016C, strain dcc1, stronger effect = lower value 0.473 | locus YCL029C, strain bik1, stronger effect = lower value 0.507 | locus YCL069W, strain vba3, stronger effect = lower value 0.57 | locus YCR088W, strain abp1, stronger effect = lower value 0.563 | locus YDL005C, strain med2, stronger effect = lower value 0.67 | locus YDL035C, strain GPR1, stronger effect = lower value 0.317 | locus YDL040C, strain nat1, stronger effect = lower value 0.48 | locus YDL074C, strain BRE1, stronger effect = lower value 0.492 | locus YDL101C, strain DUN1, stronger effect = lower value 0.397 | locus YDL185W, strain tfp1, stronger effect = lower value 0.433 | locus YDL192W, strain arf1, stronger effect = lower value 0.462 | locus YDR001C, strain nth1, stronger effect = lower value 0.562 | locus YDR069C, strain doa4, stronger effect = lower value 0.61 | locus YDR101C, strain arx1, stronger effect = lower value 0.486 | locus YDR137W, strain rgp1, stronger effect = lower value 0.77 | locus YDR159W, strain sac3, stronger effect = lower value 0.75 | locus YDR162C, strain NBP2, stronger effect = lower value 0.316 | locus YDR297W, strain sur2, stronger effect = lower value 0.537 | locus YDR318W, strain mcm21, stronger effect = lower value 0.487 | locus YDR334W, strain swr1, stronger effect = lower value 0.578 | locus YDR335W, strain msn5, stronger effect = lower value 0.577 | locus YDR388W, stronger effect = lower value 0.435 | locus YDR392W, strain spt3, stronger effect = lower value 0.658 | locus YDR502C, strain sam2, stronger effect = lower value 0.534 | locus YEL003W, strain gim4, stronger effect = lower value 0.547 | locus YEL037C, strain rad23, stronger effect = lower value 0.565 | locus YEL061C, strain CIN8 (second series), stronger effect = lower value 0.569 | locus YEL061C, strain CIN8, stronger effect = lower value 0.347 | locus YER015W, strain faa2, stronger effect = lower value 0.574 | locus YER016W, strain bim1, stronger effect = lower value 0.494 | locus YER110C, stronger effect = lower value 0.586 | locus YER111C, strain swi4, stronger effect = lower value 0.744 | locus YER155C, strain BEM2 (second series), stronger effect = lower value 0.826 | locus YER155C, strain BEM2, stronger effect = lower value 0.411 | locus YER167W, strain BCK2, stronger effect = lower value 0.334 | locus YFR010W, strain ubp6, stronger effect = lower value 0.614 | locus YGL078C, strain dbp3, stronger effect = lower value 0.493 | locus YGL086W, strain mad1, stronger effect = lower value 0.406 | locus YGL167C, strain pmr1, stronger effect = lower value 0.59 | locus YGL173C, strain kem1, stronger effect = lower value 0.637 | locus YGL227W, strain vid30, stronger effect = lower value 0.561 | locus YGL240W, strain doc1, stronger effect = lower value 0.618 | locus YGL248W, strain PDE1, stronger effect = lower value 0.345 | locus YGL253W, strain hxk2, stronger effect = lower value 0.465 | locus YGR078C, strain PAC10, stronger effect = lower value 0.321 | locus YGR135W, strain pre9, stronger effect = lower value 0.509 | locus YGR229C, strain SMI1, stronger effect = lower value 0.363 | locus YGR252W, strain gcn5, stronger effect = lower value 1.33 [resistant] | locus YHR013C, strain ard1, stronger effect = lower value 0.747 | locus YHR027C, strain rpn1, stronger effect = lower value 0.525 | locus YHR079C, strain IRE1 (second series), stronger effect = lower value 0.476 | locus YHR079C, strain IRE1, stronger effect = lower value 1.26 [resistant] | locus YHR094C, strain hxt1, stronger effect = lower value 0.455 | locus YHR129C, strain ARP1, stronger effect = lower value 0.366 | locus YHR142W, strain chs7, stronger effect = lower value 0.638 | locus YHR200W, strain rpn10, stronger effect = lower value 0.459 | locus YIL066C, strain RNR3, stronger effect = lower value 0.346 | locus YIL073C, strain SPO22, stronger effect = lower value 0.67 | locus YIL125W, strain kgd1, stronger effect = lower value 0.505 | locus YIR030C, strain dcg1, stronger effect = lower value 0.493 | locus YJL092W, strain hpr5, stronger effect = lower value 0.548 | locus YJL095W, strain BCK1 (second series), stronger effect = lower value 0.525 | locus YJL115W, strain asf1, stronger effect = lower value 0.651 | locus YJL129C, strain trk1, stronger effect = lower value 0.795 | locus YJL134W, strain LCB3, stronger effect = lower value 0.349 | locus YJL154C, strain vps35, stronger effect = lower value 0.551 | locus YJL164C, strain tpk1, stronger effect = lower value 0.548 | locus YJL166W, strain qcr8, stronger effect = lower value 0.478 | locus YJL168C, strain set2, stronger effect = lower value 0.448 | locus YJL187C, strain SWE1 (second series), stronger effect = lower value 0.333 | locus YJL187C, strain SWE1, stronger effect = lower value 0.521
0.406 (active) and 1.08 (inactive): locus YJL095W, strain BCK1, stronger effect = lower value
inactive: locus YDR195W, strain ref2 1.06
0.364 (active) and 1.08 (inactive): locus YHR030C, strain SLT2, stronger effect = lower value
